# Source: the supplement of paper PMC8728848
# Shown is part of a subset that was picked to be rich in the strongest signals.
# B1: Cohesin-hMARCO (Homo sapiens) (protein)
# chain: LDDLDAVRIKVDTVNAKPGDTVRIPVRFSGIPSKGIANCDFVYSYDPNVLEIIEIEPGDIIVDPNPDKSFDTAVYPDRKIIVFLFAEDSGTGAYAITKDGVFATIVAKVKEGAPNGLSVIKFVEVGGFANNDLVEQKTQFFDGGANVGDTTEPATPTTPVTTPTTTDDLDAASVRIVGSSNRGRAEVYYSGTWGTICDDEWQNSDAIVFCRMLGYSKGRALYKVGAGTGQIWLDNVQCRGTESTLWSCTKNSWGHHDCSHEEDAGVECSVHHHHHH
# Key:
# Assay in all cases: glycan array binding signal (z-score within array); higher = stronger binding
# Conditions in all cases: glycan notation: IUPAC condensed, linker removed
# [1] = target: GalNAc(b1-3)Gal
# Procedure, shortened: (§1)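 Negative Z-scores can be read as non-binding. The Z-score is calculated within each array and then averaged across arrays of one protein sequence at different concentrations or buffers and across linkers. Arrays, 3228 in all, were curated from the Consortium for Functional Glycomics database and kept only where the protein sequence was available.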
# [2] = target: Glc(a1-4)Glc
# Procedure, shortened: as §1
# [3] = target: GlcNAc(a1-4)Gal(b1-4)GalNAc
# Procedure, shortened: as §1
# [4] = target: GlcNAc(a1-4)Gal(b1-4)GlcNAc(b1-3)Gal(b1-4)[Fuc(a1-3)]GlcNAc(b1-3)Gal(b1-4)[Fuc(a1-3)]GlcNAc
# Procedure, shortened: as §1
# [5] = target: GlcNAc(b1-2)Man(a1-3)[GlcNAc(b1-2)Man(a1-6)]Man(b1-4)GlcNAc(b1-4)GlcNAc
# Procedure, shortened: as §1
# [6] = target: GlcNAc(b1-3)Gal(b1-4)GlcNAc(b1-3)Gal(b1-4)GlcNAc(b1-2)Man(a1-3)[GlcNAc(b1-3)Gal(b1-4)GlcNAc(b1-3)Gal(b1-4)GlcNAc(b1-2)Man(a1-6)]Man(b1-4)GlcNAc(b1-4)[Fuc(a1-6)]GlcNAc
# Procedure, shortened: as §1
# [7] = target: GlcNAc(b1-3)Gal(b1-4)GlcNAc(b1-6)[GlcNAc(b1-3)Gal(b1-3)]GalNAc
# Procedure, shortened: as §1
# [8] = target: GlcNAc(b1-3)GalNAc
# Procedure, shortened: as §1
# [9] = target: Man(a1-2)Man(a1-2)Man(a1-3)Man
# Procedure, shortened: as §1
# [10] = target: Man(a1-2)Man(a1-6)[Man(a1-3)]Man(a1-6)[Man(a1-2)Man(a1-2)Man(a1-3)]Man
# Procedure, shortened: as §1
# [11] = target: Man(a1-3)[Man(a1-6)]Man(b1-4)GlcNAc(b1-4)[Fuc(a1-6)]GlcNAc
# Procedure, shortened: as §1
# [12] = target: Man(a1-6)Man
# Procedure, shortened: as §1
# [13] = target: Neu5Ac(a2-3)Gal(b1-3)GlcNAc6S
# Procedure, shortened: as §1
# [14] = target: Neu5Ac(a2-3)Gal(b1-3)[Neu5Ac(a2-6)]GalNAc
# Procedure, shortened: as §1
# [15] = target: Neu5Ac(a2-3)Gal(b1-4)Glc
# Procedure, shortened: as §1
# [16] = target: Neu5Ac(a2-3)Gal(b1-4)GlcNAc(b1-2)Man
# Procedure, shortened: as §1
# [17] = target: Neu5Ac(a2-3)Gal(b1-4)GlcNAc(b1-2)[Neu5Ac(a2-3)Gal(b1-4)GlcNAc(b1-4)]Man(a1-3)[GlcNAc(b1-4)][Neu5Ac(a2-3)Gal(b1-4)GlcNAc(b1-2)[Neu5Ac(a2-3)Gal(b1-4)GlcNAc(b1-6)]Man(a1-6)]Man(b1-4)GlcNAc(b1-4)GlcNAc
# Procedure, shortened: as §1
# [18] = target: Neu5Ac(a2-3)Gal(b1-4)GlcNAc(b1-3)Gal(b1-4)GlcNAc
# Procedure, shortened: as §1
# [19] = target: Neu5Ac(a2-3)Gal(b1-4)GlcNAc(b1-3)Gal(b1-4)GlcNAc(b1-6)[Gal(b1-3)]GalNAc
# Procedure, shortened: as §1
# [20] = target: Neu5Ac(a2-3)Gal(b1-4)GlcNAc(b1-6)[Gal(b1-3)]GalNAc
# Procedure, shortened: as §1
# [21] = target: Neu5Ac(a2-3)Gal(b1-4)[Fuc(a1-3)]GlcNAc(b1-3)Gal(b1-4)[Fuc(a1-3)]GlcNAc(b1-3)Gal(b1-4)[Fuc(a1-3)]GlcNAc
# Procedure, shortened: as §1
# [22] = target: Neu5Ac(a2-6)Gal(b1-4)Glc
# Procedure, shortened: as §1
# [23] = target: Neu5Ac9Ac(a2-3)Gal(b1-3)GlcNAc
# Procedure, shortened: as §1
# [24] = target: Neu5Gc(a2-3)Gal(b1-4)GlcNAc(b1-3)Gal(b1-4)GlcNAc(b1-2)Man(a1-3)[Neu5Gc(a2-3)Gal(b1-4)GlcNAc(b1-3)Gal(b1-4)GlcNAc(b1-2)Man(a1-6)]Man(b1-4)GlcNAc(b1-4)GlcNAc
# Procedure, shortened: as §1
binder,measurement,setting,value
B1,glycan array binding signal (z-score),[1],3.14
same,glycan array binding signal (z-score),[2],-0.037
same,glycan array binding signal (z-score),[3],-0.39
same,glycan array binding signal (z-score),[4],-0.104
same,glycan array binding signal (z-score),[5],-0.381
same,glycan array binding signal (z-score),[6],-0.453
same,glycan array binding signal (z-score),[7],-0.586
same,glycan array binding signal (z-score),[8],-0.3
same,glycan array binding signal (z-score),[9],3.08
same,glycan array binding signal (z-score),[10],-0.013
same,glycan array binding signal (z-score),[11],-0.571
same,glycan array binding signal (z-score),[12],3.28
same,glycan array binding signal (z-score),[13],0.039
same,glycan array binding signal (z-score),[14],-0.255
same,glycan array binding signal (z-score),[15],-0.436
same,glycan array binding signal (z-score),[16],0.296
same,glycan array binding signal (z-score),[17],-0.288
same,glycan array binding signal (z-score),[18],-0.514
same,glycan array binding signal (z-score),[19],-0.369
same,glycan array binding signal (z-score),[20],-0.481
same,glycan array binding signal (z-score),[21],-0.404
same,glycan array binding signal (z-score),[22],-0.411
same,glycan array binding signal (z-score),[23],4.33
same,glycan array binding signal (z-score),[24],0.016
